Rab9 prom act: activators of Rab9 promoter. Potency, µM (series often up to 9.22 µM), for the others: top-dose activation, negative = inhibition, actives largely listed as activators. Huh7 Rab9 promoter-luciferase reporter, luminescence, 24 h. AID 485297. actives 2.8% (n = 320,000); note: % of control where 0% means no effect; nearly all actives have a fitted effect of over 60% in size
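Using Huh7 cells stably transfected with Rab9 promoter–luciferase, compounds were incubated 24 h at 37 °C, 5% CO2; luciferase luminescence was read 10 min after reagent addition.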
NPC1 promoter act: activates the NPC1 promoter | Huh7 NPC1 promoter luciferase reporter, 24 h | Potency, µM (series often up to 9.22 µM), without a hit: at the top dose activation, usual class: activators | actives 2.4% (n = 320,000); note: % of control where 0% means no effect; nearly all actives have a fitted effect of over 60% in size
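Stable NPC1-promoter luciferase Huh7 line; cpd (DMSO) 24 h, 37 °C, 5% CO2; Amplite luciferase reagent 10 min RT; luminescence readout. qHTS format.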
ELG1 genotoxic: inducers of genotoxicity in HEK293T ELG1-luciferase cells. actives 1.3% (n = 330,000). Potency, µM (doses to about 46 µM), without a hit: at the highest dose activity change, positive = activation, hits mostly activators. HEK293T ELG1-luciferase reporter, luminescence, 16 h. AID 504466; note: % of control where 0% means no effect; nearly all actives have a fitted effect of over 60% in size
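DMSO vehicle served as control against compound-treated ELG1-luciferase HEK293T cells; exposure lasted 16 hr at 37 °C and 5% CO2, followed by ONE-Glo luminescence detection after 30 min.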
SMN2 splice enh: SMN2 splice variant enhancement; Potency, µM (titrated, usually from 46.1 µM), without a hit: at the top dose activity change, positive = activation, most hits filed as activators; AID 1458; HEK293 SMN2-luciferase splicing reporter, luminescence, 30-36 h; actives 2.8% (n = 210,000); note: % of control where 0% means no effect; nearly all actives have a fitted effect of over 55% in size
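HEK293 cells carry an SMN2 minigene-luciferase reporter in which exon 7 inclusion puts luciferase in frame. Cells were seeded at 2000 cells/well, attached for 10-12 hours, then exposed to compounds for 30-36 hours at 37C before ONE-Glo luminescence.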
FLuc counter: counter-screen for miR-21 project: firefly luciferase inhibitors or activators; P08659; actives 6.9% (n = 360,000); purified FLuc, Km substrates, luminescence inhibition; AID 588342; Potency, µM (series often up to 57.5 µM), without a hit: top-dose activity change, negative = inhibition, most hits filed as inhibitors;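 note: plate controls were vehicle for no effect and reference inhibitor for full effect; nearly all actives have a fitted effect of over 55% in size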
Target sequence (P08659 whole entry, looked up): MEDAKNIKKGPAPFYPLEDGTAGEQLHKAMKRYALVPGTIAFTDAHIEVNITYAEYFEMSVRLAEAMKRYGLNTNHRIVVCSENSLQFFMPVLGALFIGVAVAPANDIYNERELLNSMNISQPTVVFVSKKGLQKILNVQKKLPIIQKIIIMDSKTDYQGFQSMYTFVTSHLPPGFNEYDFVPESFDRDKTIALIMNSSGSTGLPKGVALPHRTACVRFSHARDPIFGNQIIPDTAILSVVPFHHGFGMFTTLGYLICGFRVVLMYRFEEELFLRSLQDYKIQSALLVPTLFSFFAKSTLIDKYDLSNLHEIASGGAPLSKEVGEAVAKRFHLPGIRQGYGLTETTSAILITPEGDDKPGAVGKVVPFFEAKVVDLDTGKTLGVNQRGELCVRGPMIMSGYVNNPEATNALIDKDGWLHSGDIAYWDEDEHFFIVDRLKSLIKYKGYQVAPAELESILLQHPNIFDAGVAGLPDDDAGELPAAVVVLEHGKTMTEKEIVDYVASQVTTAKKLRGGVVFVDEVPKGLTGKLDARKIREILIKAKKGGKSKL
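Purified P. pyralis luciferase (10nM final) with 10uM D-luciferin and 10uM ATP (Km levels) in 50mM Tris acetate pH 7.5, 10mM Mg acetate, 0.01% Tween-20, 0.05% BSA; qHTS 6-point titration, ~60 µM downward; luminescence read.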
The depositor's hits bear a star; ? = inconclusive; / = no result shown; [ ] = another dose, or the depositor's remark. In the library only some 7.4% were active in any assay of this set; here they are far more common. Calls come from the whole dose curve; as a rule, active = well fitted curve in the direction sought with a large enough effect; inconclusive = small, poorly fitted or top-dose-only effect, or another doubt; inactive = no such curve, though single readings can be large; an effect the other way counts as inactive or inconclusive. Potency is the fitted concentration of half-maximal effect.

SMILES	Rab9 prom act	NPC1 promoter act	ELG1 genotoxic	SMN2 splice enh	FLuc counter
CC(C)[C@H](NC(N)=O)C(=O)Nc1ccc(OCc2ccccc2)cc1	18.5%	3.2%	0.2%	0.5%	-10.8%
Clc1ccccc1-c1nc(-c2cccnc2)no1	/	/	/	11.2µM*	3.01µM*
CCOC(=O)CC(=O)Nc1nc2ccccc2s1	3.7%	0.6%	?	2.7%	-15.7%
O=C(Nc1ccc(CN2CCOCC2)cc1)c1ccco1	1.41µM*	2µM*	?	/	21.3µM*
COC(=O)c1ccc(N2NC(=O)/C(=C/c3cc(OC)c(O)c(OC)c3)C2=O)cc1	-8.5%[1.84 µM]	2.5%	-0.4%	/	8.49µM*
COc1ccc(C(=O)Nc2ccccc2C(=O)NC(Cc2ccc(O)cc2)C(=O)NNC(=O)c2ccncc2)cc1 (stereo not drawn)	12.8%	-1.3%	2.0%	29.3%	12µM*
COc1ccc(CNC(=O)CSc2nc(SC)ns2)cc1	-2.6%	3.0%	0.0%	/	-8.8%
CN(CC(=O)NC1(C)CCS(=O)(=O)C1)S(=O)(=O)c1ccc(Cl)cc1 (stereo not drawn)	-1.0%	-0.3%	-0.1%	/	5.3%
Cc1ccc2nc(-c3ccc(N4C(=O)CC(N5CCN(CCO)CC5)C4=O)cc3)sc2c1 (stereo not drawn)	10.2%	11.5%	?	18.3%	8.49µM*
Cc1nn(C(=O)c2ccc3c(c2)OCO3)c(N)c1-c1ccccc1	8.2%	-0.6%	?	9.8%	0.477µM*
C=CCOC(=O)C1=C(C)NC(=O)NC1c1ccc2c(c1)OCO2 (stereo not drawn)	-4.6%	-2.0%	1.8%	/	5.5%
CSCc1c(C(=O)Nc2ccc3c(c2)OCO3)oc2ccccc12	18.9%	-25.7%	10.9%	/	19µM*
CC(=O)Nc1ccc(S(=O)(=O)Nc2ccc(-c3cn4c(C)csc4n3)cc2)cc1	/	/	/	/	16.9µM*
CCN(CC(=O)Nc1ccc2c(c1)OCCO2)C(=O)c1ccc([N+](=O)[O-])s1	4.8%	-2.0%	0.7%	/	?
CCn1c(/C=C/c2cc[n+](C)cc2)nc2ccccc21	4.6%	8.3%	-4.0%	/	1.7%
COc1ccc(NC(=O)c2cccs2)c([N+](=O)[O-])c1	3.98µM*	?	?	20.3%	?
COc1cccc(NC(=O)CSc2nc3ccccc3c(=O)n2C)c1	-12.7%	-4.4%	-6.9%	/	2.2%
COc1ccc(C(=O)Nc2ccc(C(=O)NCCc3ccc(OC)c(OC)c3)cc2)cc1	-1.5%	-3.6%	?	/	1.2%
COC(=O)c1cc(CNC(=O)c2cccc(Cl)c2Cl)ccc1OC	-1.0%	-0.9%	-3.9%	4.9%	5.4%
Clc1ccc(-c2noc(CCCc3ccccc3)n2)cc1	8.0%	5.8%	?	4.7%	26.9µM*
O=C(/C=C/c1ccc(-c2ccccc2[N+](=O)[O-])o1)c1ccc(F)cc1	14.1%	3.9%	-0.3%	-3.7%	13.5µM*
O=C(CSc1ccc(Cl)cc1)N1CCCC1	?	14.6%	?	?	?
Nc1ccccc1SSc1ccccc1N	6.0%[1.84 µM]	-0.1%	9.6%	/	10.7µM*
CCN(CC)C(=O)CSc1nc2cc3c(cc2c(=O)n1CCCCCC(=O)NCCc1ccc(OC)c(OC)c1)OCO3	/	/	/	/	-10.2%
C(=N\Nc1nc(-c2ccccc2)cs1)/c1cccs1	?	20.9%	16.4µM*	7.94µM*	5.36µM*
SMILES	Rab9 prom act	NPC1 promoter act	ELG1 genotoxic	SMN2 splice enh	FLuc counter
NC(=NCc1ccc(Cl)cc1Cl)NC(=O)c1nc(Cl)c(N)nc1N	/	/	/	-43.0%	/
Cc1ccc2oc(/N=C(\N)NC(=O)C(C)(C)C)nc2c1	-29.9%	-22.3%	7.2%	/	0.0757µM*
Brc1ccc(-c2csc(/N=C/N3CCCC3)n2)cc1	?	26.5%	?	-43.1%	15.1µM*
[O-]/[N+](=C\c1ccc(OC(F)F)cc1)c1ccccc1	?	?	12.1%	-0.6%	15.1µM*
Cc1cc(S(=O)(=O)Nc2ccc(C(=O)NCc3cccnc3)cc2)ccc1F	1.0%	3.8%	-0.7%	/	0.5%
Cc1[nH]c2ccccc2c1C(=O)CSC(=S)N(C)C1CCCCC1	-2.3%	13.6%	5.1%	-1.5%	15.1µM*
COc1ccc(NC(=O)C(NC(C)=O)C(=O)Nc2ccc(F)cc2)cc1 (stereo not drawn)	-2.3%[1.84 µM]	-2.4%	1.1%	/	-1.5%
CCOc1ccc(/C=C2\CCC(C3CCCC3)C2=O)cc1OC (stereo not drawn)	10.1%	19.2%	12.0%	/	?
CSc1nnc(-c2ccccc2SC)o1	1.4%	0.8%	3.0%	-0.1%	-7.3%
CCc1ccc(C(=O)N/N=C/c2cccc3ccccc23)nc1	29.7%	25.4%	?	?	5.36µM*
CCN(CC)S(=O)(=O)c1ccc(N2CCOCC2)c(NC(=O)c2[nH]c(C)c(C(C)=O)c2C)c1	/	/	10.3µM*	/	/
O=C(NC1CCCCC1)c1cc(-c2ccc(F)cc2)on1	3.16µM*	1.41µM*	15.8%	/	-9.0%
Cc1ccc(Cl)cc1-n1nnc(-c2nsc(NC(=O)c3ccccc3Cl)n2)c1C	/	/	/	-24.5%	12µM*
Cc1ccc(/C=N/NC(=O)C(C)NC(=O)c2ccccc2)cc1 (stereo not drawn)	3.4%	0.9%	-12.8%	-13.8%	-13.7%
O=C(NCc1cccs1)C1CC(=O)N(Cc2ccccc2)C1 (stereo not drawn)	/	/	2.4%	/	/
CCC(=O)Nc1cccc(-c2cn3cccc(C)c3n2)c1	?	?	12.2%	/	7.57µM*
COc1cccc(CNC(=O)c2cccc(NC(=O)C3=C(C)OCCS3)c2)c1	6.2%	-1.6%	-5.7%	/	?
CCCCCCCC/C=C\CCCCCCCC(N)=O	/	/	/	-9.6%	/
O=C(Nc1cccc(-c2nc3cccnc3s2)c1)c1cccc(Br)c1	/	/	/	/	-0.1%
CN(C)C(=O)CCCc1nc(-c2ccc(Cl)cc2)no1	3.16µM*	?	14.6µM*	13.8%	?
CCCCC(CCC(=O)O)(C(=O)OCC)c1csc(Nc2ccc(OCC)cc2)n1 (stereo not drawn)	1.5%	-4.4%	2.3%	/	5.0%
Cc1sc2nc3n(c(=O)c2c1C)Cc1ccccc1-3	?	25.8%	?	14.1µM*	3.79µM*
O=C(NC(=S)Nc1cc([N+](=O)[O-])ccc1O)c1cccnc1	?	19.4%	8.2%	-6.1%	16.9µM*
O=c1c2cn[nH]c2[nH]c(=S)n1-c1ccccc1Cl	0.3%	-4.1%	3.1%	/	-7.3%
COc1ccccc1NC(=O)COC(=O)C1CC2C=CC1C2 (stereo not drawn)	0.8%	-0.2%	5.3%	8.4%	23.9µM*
CC1CC/C(=N/Nc2ccccc2)C(=O)N1 (stereo not drawn)	7.3%	-0.2%	6.5%	27.1%	-19.0%
O=C(O)CCN1C(=O)CC(N2C(=O)/C(=C/c3ccc(Cl)cc3)SC2=S)C1=O (stereo not drawn)	0.1%	-5.4%	-5.8%	1.2%	19µM*
CCOc1ccc2nc(-c3ccccc3)[nH]c2c1	?	0.794µM*	?	14.1µM*	1.07µM*
Cc1ccc(N2C(=O)c3n[nH]c(C)c3C2c2ccccc2Cl)cc1 (stereo not drawn)	/	/	/	10.6%	-14.6%
Cc1cc(NC(=O)Nc2ccccc2Cl)no1	27.7%	19.3%	7.5%	/	15.1µM*
